Most compounds without a hit are left out; they make up all but 7.3% or so of the library.
HCMV inh = human cytomegalovirus inhibition; HFF cells, HCMV-luciferase reporter, 72 h; hits give low values; activity change, negative = inhibition, % at 57.5 µM; 410,000 tested, 4.5% active; AID 1259415; in the data active means activity change below about -60%; inconclusive means no clear call, values can overlap the other calls; inactive means above about -39%
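Cell-based, HFFs, 1000 cells/well, 16 h 37C; cpds in DMSO + HCMV-luc, MOI 1 PFU/cell; 72 h 37C; OneGlo luminescence after 5 min RT; norm. to buffer vs Salinomycin 10uM.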
HCV inhibitor = HCV inhibition; 340,000 tested, 3.4% active; Huh7.5.1 HCVcc-Cre infection, luciferase reporter, 44 h; Potency, µM (highest dose often 41.8 µM), most hits filed as inhibitors
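Luciferase read-out (15 sec integration) after a 15 min room-temperature substrate step quantifies HCVcc-Cre infection. Cells, 1,000 per well, had compound added 4 h post-plating, then virus at ~0.5 moi, and were cultured 44 h.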
FMDV antiviral = antivirals against foot and mouth disease virus; FMDV antiviral cell-based qHTS; Potency, µM (series often up to 57.9 µM), actives largely listed as inhibitors; 410,000 tested, 1.2% active; calls by dose curve; tested in HEK293T cells; further: read-out not given here; nearly all actives have a fitted effect of over 45% in size
AmpC detergent = blocks E. coli AmpC beta-lactamase in detergent assay; P00811; 370,000 tested, 0.041% active; AmpC hydrolysis of nitrocefin, absorbance 480 nm, 0.01% Triton; Potency, µM (doses to about 114 µM), most hits filed as inhibitors; further: nearly all actives have a fitted effect of over 25% in size
Target sequence (P00811 whole entry, looked up): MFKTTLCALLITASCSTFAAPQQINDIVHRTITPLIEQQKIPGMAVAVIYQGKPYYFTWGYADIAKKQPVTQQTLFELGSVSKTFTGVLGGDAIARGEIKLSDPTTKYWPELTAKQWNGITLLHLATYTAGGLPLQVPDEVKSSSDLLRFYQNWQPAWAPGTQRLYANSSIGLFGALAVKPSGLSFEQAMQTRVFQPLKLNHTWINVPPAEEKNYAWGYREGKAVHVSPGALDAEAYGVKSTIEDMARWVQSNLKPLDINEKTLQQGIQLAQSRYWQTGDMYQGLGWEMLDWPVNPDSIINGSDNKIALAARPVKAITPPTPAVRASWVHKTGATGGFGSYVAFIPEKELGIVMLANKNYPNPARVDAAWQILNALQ
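20 mM phosphate pH 7.0 + 0.01% (detergent screen) or 0.0001% Triton X-100; 5.3 nM AmpC reagent; cpd preinc 15 min RT; nitrocefin (800 uM stock) to start; A480 q20 s × 4 min; Activity was normalised to no-enzyme and no-compound control wells.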
AmpC no deterg = blocks E. coli AmpC beta-lactamase in detergent-free assay; AmpC nitrocefin hydrolysis, absorbance 480 nm, 0.0001% Triton; Potency, µM (doses to about 57.1 µM), actives largely listed as inhibitors; 330,000 tested, 0.52% active; further: nearly all actives have a fitted effect of over 20% in size
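20 mM phosphate pH 7.0 + 0.01% (detergent screen) or 0.0001% Triton X-100; 5.3 nM AmpC reagent; cpd preinc 15 min RT; nitrocefin (800 uM stock) to start; A480 q20 s × 4 min; Activity was normalised to no-enzyme and no-compound control wells.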
Numbers stand for hits; - = inactive; ? = inconclusive; . = not tested or not shown; [ ] = another dose, or the depositor's remark. Unless noted, the call rests on the fitted dose curve; in most records, active means well fitted curve in the direction sought with a large enough effect; inconclusive means small, poorly fitted or top-dose-only effect, or another doubt; inactive means no such curve, though single readings can be large; an effect the other way counts as inactive or inconclusive.

SMILES	HCMV inh	HCV inhibitor	FMDV antiviral	AmpC detergent	AmpC no deterg
O=C(NC1CCCCC1)c1ccccc1NC(=S)NC(=O)C1CCC1	-62	-	-	-	-
COc1ccc(C(CC(=O)Nc2cc(OC)c(OC)c(OC)c2)N2Cc3ccccc3C2=O)cc1 (stereo not drawn)	-	.	-	-	.
Cc1c(C(=O)N2CCCCC2)nnn1-c1nonc1N	-62	-	-	-	-
COc1ccc(S(=O)(=O)N(CC(=O)Nc2cccnc2)c2ccc(Cl)cc2)cc1	-104	.	-	-	.
O=C1/C(=N\S(=O)(=O)c2cccs2)C([n+]2ccccc2)=C([O-])c2ccccc21	-66.3	6.31µM	25.1µM	-	-
O=C(CN(C1CCCCC1)S(=O)(=O)c1ccccc1)NCc1ccco1	-	-	.	-	-
CCOc1ccc(C(=O)NCc2nc3cccnc3n2Cc2ccc(F)cc2)cc1OCC	-	.	-	-	.
CCn1c(C(=O)NCc2ccc(F)cc2)cc2oc3ccccc3c21	-69	.	-	-	.
Cc1ccc(C)c(OCc2cc(C(=O)N3CC[C@H](O)C3)no2)c1	-	-	-	-	-
Cc1ccc(C)c(CN2CCC3(CCC(CNC(=O)c4ccnn4C)O3)CC2)c1 (stereo not drawn)	.	.	-	.	.
CC(=O)SC(C[N+](=O)[O-])c1cn(C(C)=O)c2ccccc12 (stereo not drawn)	-106	11µM	28µM	-	-
CCOC(=O)C1CCN(CC(=O)Nc2c(C(=O)OC)[nH]c3ccccc23)CC1	-	.	.	?	-
O=C(CNc1cccc(S(=O)(=O)N2CCCC2)c1)Nc1cccc(F)c1	-	-	-	-	-
CCN(CC)S(=O)(=O)c1cccc(NC(=O)/C=C/c2ccc([N+](=O)[O-])cc2)c1	-	?	-	?	-
Cc1cc(O)c(C(=O)/C=C/c2ccccc2O)c(=O)o1	-	-	?	-	-
COc1ccc(S(=O)(=O)Nc2ccc3c(c2)C(=O)N([C@H](C)CO)C[C@H](C)[C@@H](CN(C)C(=O)Nc2c(C)noc2C)OCCCC[C@H](C)O3)cc1	-	.	-	.	.
CCOC(=O)N1CCC(NC(=S)Nc2ccc3nc(N4CCN(CC)CC4)cc(C)c3c2)CC1	-	-	-	-	-
C/C(=N\NC(=O)c1nnn(-c2nonc2N)c1CN(C)c1ccccc1)c1cccs1	-	-	-	-	?
Cc1nnc(SCC(=O)c2c(N)n(C3CC3)c(=O)[nH]c2=O)n1C	-	-	-	.	-
COc1ccccc1C(=O)/C=C/c1ccc(N2CCCCC2)c([N+](=O)[O-])c1	-80	11µM	35µM	-	-
CCN(CC)c1ccc(/C=N/NC(=O)c2ccco2)c(O)c1	-103.5	?	-	-	-
CCCNC(=O)C1(C)CCCN(C(=O)COc2ccc(Cl)cc2Cl)C1 (stereo not drawn)	-100.0	.	-	.	.
Cc1ccc(NC(=O)Cn2c(=O)ccn(Cc3ccccc3)c2=O)cc1S(=O)(=O)N1CCOCC1	-	11.2µM	-	.	.
Cc1cc(C)c(S(=O)(=O)N2CCN(C(=O)CC(C)n3nc(C)nc3C)CC2)c(C)c1 (stereo not drawn)	-74	.	-	.	.
CCOc1ccc(CNC(=O)c2cc3oc4ccccc4c3n2C)cc1	-83	-	-	-	-
SMILES	HCMV inh	HCV inhibitor	FMDV antiviral	AmpC detergent	AmpC no deterg
CCOC(=O)c1sc(NC(=O)CSc2nc(C)cc(-c3ccccc3)n2)c(C#N)c1C	-	-	-	-	-
CCOC(=O)c1cc(CC)sc1NC(=O)C1CC1	-	11µM	-	-	-
CCN1C(N(C)CCc2c[nH]c3ccccc23)=N[C@@H](c2cccc(C(F)(F)F)c2)C(C(=O)OC)=C1C	.	25µM	-	.	-
C=C1CCC[C@]2(C)C[C@H]3OC(=O)C(CNCC(OC)OC)[C@H]3CC12 (stereo partly drawn)	-	-	-	-	-
O=C(CNc1cccc(C(F)(F)F)c1)Nc1cccc(S(=O)(=O)N2CCCC2)c1	?	11µM	-	-	-
CCN(C(=O)c1ccc(N2CC3CC(C2)c2cccc(=O)n2C3)c(NC(=O)c2ccncc2)c1)c1cccc(C)c1 (stereo not drawn)	-75	-	-	-	-
Cc1ccc(N2CCN(C(=O)C3CCN(c4ncnc5c4nc4n5CCCCC4)CC3)CC2)c(C)c1	-62	.	?	-	.
CCN(C(=O)CSc1nc2ccccc2n1CC(=O)Nc1ccc(F)cc1F)c1ccccc1	-	.	-	-	.
Cc1ccccc1COc1ccc(-c2nnn(CC(=O)O)n2)cc1	-	-	-	?	-
O=C(NCCc1ccccc1)c1nc2nc(-c3cccs3)cc(C(F)(F)F)n2n1	-	10µM	-	?	-
O=C(c1cccc(C(F)(F)F)c1)C1CCCN(C(=O)c2cc(C3CC3)[nH]n2)C1 (stereo not drawn)	-67	?	-	-	-

High-throughput results deposited in PubChem BioAssay by National Center for Advancing Translational Sciences (NCATS).
